Screening results: PubChem, National Center for Advancing Translational Sciences (NCATS)
Hits are enriched below; roughly 19% of the tested compounds scored in any of these assays.
TDP1 cell CPT – qHTS for Inhibitors of human tyrosyl-DNA phosphodiesterase 1 (TDP1): qHTS in cells in presence of CPT | 12% of 420,000 active | chicken DT40 Tdp1-/-;hTDP1 cells + 20 nM CPT, ATP luminescence, 48 h | Potency, µM (doses to about 46.2 µM), inactives show at the highest dose activity change, negative = growth inhibition, actives largely listed as inhibitors | AID 686979, 2013; note: potency is the fitted concentration of half-maximal effect; % is set by controls: 0 for no effect and ±100 for the full control effect; nearly all actives have a fitted effect of over 55% in size
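Chicken DT40 Tdp1-/- cells complemented with human TDP1, 400 cells/well, exposed to compounds plus 20 nM camptothecin for at least 48 h at 37 C; viability read as ATP content by CellTiter-Glo luminescence.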
IL1B secr inh – qHTS for Inhibitors of Inflammasome Signaling: IL-1-beta AlphaLISA Primary Screen. THP-1 LPS/ATP IL-1B secretion, AlphaLISA, 16 h; hits give low values. 4.7% of 360,000 active. activity change, % at 57.5 µM; in the data active = activity change below about -50%; inconclusive = mostly about -30% to -49%; note: % is set by controls: 0 for no effect and ±100 for the full control effect
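Secreted IL-1B measured by AlphaLISA bead assay after 16 h compound exposure of THP-1 cells; compounds (final up to 57.5 uM) added 1 h before LPS (250 ng/mL) and ATP (1.25 mM) stimulation; lower signal means less secretion.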
HepG2 viability – qHTS for Inhibitors of TGF-b: Cytotox Counterscreen | HepG2 CAGA-GFP viability, ATP luminescence, 18 h | Potency, µM (doses to about 46.1 µM), without a hit: at the top dose activity change, negative = cytotoxicity, usual class: cytotoxic | 0.76% of 410,000 active; note: potency is the fitted concentration of half-maximal effect
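HepG2 CAGA-GFP cells (1000/well, DMEM with 1% FBS) received compound, then TGF-beta at 500 pg/mL final, and were incubated 18 hours at 37 degrees C. Viability was read by CellTiter-Glo luminescence. Media-only wells were set as complete cell-killing and DMSO as no toxicity.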
TGFb inhibitor – qHTS for Inhibitors of TGF-b; HepG2 CAGA-GFP TGF-b/SMAD3 reporter, GFP fluorescence, 18 h; TGF-beta stimulated, 500 pg/mL final; Potency, µM (highest dose often 46.1 µM), inactives show at the highest dose activity, negative = inhibition, hits mostly inhibitors; 1.2% of 410,000 active; note: potency is the fitted concentration of half-maximal effect; % is set by controls: 0 for no effect and ±100 for the full control effect; nearly all actives have a fitted effect of over 65% in size
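Read-out: total well GFP (ex488/em500-530) summed from mean per-cell fluorescence. Cells: HEPG2 CAGA-GFP, 1% FBS DMEM, 18 h at 37 degrees C with 500 pg/mL final TGF-beta. Unstimulated wells served as the full-inhibition control; stimulated DMSO wells = 0%.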
TDP1 cell noCPT – qHTS for Inhibitors of human tyrosyl-DNA phosphodiesterase 1 (TDP1): qHTS in cells in absence of CPT; 15% of 420,000 active; Potency, µM (series often up to 46.2 µM), without a hit: top-dose activity change, negative = growth inhibition, hits mostly inhibitors; AID 686978, 2013; DT40 Tdp1-/- hTDP1 cells, no CPT, ATP luminescence, 48 h; note: potency is the fitted concentration of half-maximal effect; % is set by controls: 0 for no effect and ±100 for the full control effect; nearly all actives have a fitted effect of over 55% in size
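Luminescent ATP content (CellTiter-Glo) served as the growth readout. Knockout chicken DT40 cells expressing human TDP1 were exposed to compounds without camptothecin for a minimum 48 hr at 37 °C.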
TDP1 inh – qHTS Assay for Inhibitors of Tyrosyl-DNA Phosphodiesterase (TDP1) | Tyrosyl-DNA phosphodiesterase 1 (Homo sapiens), Q9NUW8 | recombinant TDP1, AlphaScreen DNA substrate cleavage | Potency, µM (series often up to 130 µM), for inactives: at the top dose activity change, negative = inhibition, hits mostly inhibitors | 0.28% of 350,000 active; note: potency is the fitted concentration of half-maximal effect; % is set by controls: 0 for no effect and ±100 for the full control effect; nearly all actives have a fitted effect of over 40% in size
Target sequence (Q9NUW8 whole entry, looked up): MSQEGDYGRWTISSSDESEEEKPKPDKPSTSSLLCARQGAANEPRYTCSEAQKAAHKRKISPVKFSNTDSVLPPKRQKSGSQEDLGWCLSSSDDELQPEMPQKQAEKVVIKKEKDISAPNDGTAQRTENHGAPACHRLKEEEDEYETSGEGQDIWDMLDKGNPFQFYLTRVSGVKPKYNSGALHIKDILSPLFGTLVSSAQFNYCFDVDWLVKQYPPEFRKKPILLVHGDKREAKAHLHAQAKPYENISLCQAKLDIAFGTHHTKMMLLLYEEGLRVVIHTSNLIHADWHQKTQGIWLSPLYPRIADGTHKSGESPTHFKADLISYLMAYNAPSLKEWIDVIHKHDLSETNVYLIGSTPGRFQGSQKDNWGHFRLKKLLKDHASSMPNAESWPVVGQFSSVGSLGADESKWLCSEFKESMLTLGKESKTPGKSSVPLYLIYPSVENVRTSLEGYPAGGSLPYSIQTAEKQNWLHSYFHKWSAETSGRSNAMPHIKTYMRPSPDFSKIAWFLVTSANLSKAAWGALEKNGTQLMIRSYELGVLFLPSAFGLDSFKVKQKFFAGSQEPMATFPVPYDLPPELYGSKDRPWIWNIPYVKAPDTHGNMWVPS
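Enzyme-compound mixtures sat 15 min at room temperature, followed by a 5 min reaction with 15 nM final substrate and 10 min with AlphaScreen beads. Recombinant human Tdp1 was used at 1 nM final.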
Numbers without * were called inactive; ! = a repeat was not active; [ ] = remark or other dose. Unless noted, calls come from the whole dose curve; as a rule, active = well fitted curve in the direction sought with a large enough effect; inconclusive = small, poorly fitted or top-dose-only effect, or another doubt; inactive = no such curve, though single readings can be large; an effect the other way counts as inactive or inconclusive.

Screening COc1ccc(CNc2ncnc3onc(-c4ccc(F)cc4)c23)cc1 returned TDP1 cell CPT 21µM*, HepG2 viability -43%, TGFb inhibitor 1%, TDP1 cell noCPT 29µM* and TDP1 inh 3%.
Screening CCCC(=O)N1CCCC1(C)C(=O)Nc1ccc(-n2cccc2)cc1 (configuration not stated) returned TDP1 cell CPT 3%, IL1B secr inh -22, HepG2 viability -5%, TGFb inhibitor -7% and TDP1 cell noCPT -13%.
`Cn1nnnc1Sc1ncnc2scc(-c3ccc(F)cc3)c12` gave TDP1 cell CPT 16µM*, IL1B secr inh -68*, HepG2 viability 10µM*!, TGFb inhibitor 11µM*, TDP1 cell noCPT 6.5µM* and TDP1 inh 10%.
O=C(/C=C/c1ccc(F)cc1)NC(=S)Nc1ccccc1O was read as TDP1 cell CPT inconclusive, IL1B secr inh inconclusive, HepG2 viability -1%, TGFb inhibitor -4% and TDP1 cell noCPT 18µM*.
Screening CC1CCc2c(sc3ncn(CC(=O)N4CCCCC4)c(=O)c23)C1 (configuration not stated) returned TDP1 cell CPT -23%, IL1B secr inh 5, HepG2 viability -3%, TGFb inhibitor inconclusive, TDP1 cell noCPT inconclusive and TDP1 inh -6%.
Screening Cc1ccc(C(=O)NCCCn2ccnc2)cc1[N+](=O)[O-] returned TDP1 cell CPT -12%, IL1B secr inh 13, HepG2 viability -39%, TGFb inhibitor 6%, TDP1 cell noCPT -3% and TDP1 inh 7%.
`Nc1cccc(C(=O)OCC(=O)Nc2cccc3c2C(=O)c2ccccc2C3=O)c1` gave TDP1 cell CPT inconclusive, IL1B secr inh -18, HepG2 viability 6%, TGFb inhibitor -11%, TDP1 cell noCPT 12µM* and TDP1 inh 1%.
For CCOc1ccccc1NC(=O)c1c(NCc2cccs2)sc2c1CCCCC2 the results were TDP1 cell CPT inconclusive, HepG2 viability -48%, TGFb inhibitor 18µM*, TDP1 cell noCPT 21µM* and TDP1 inh 5%.
Screening CCOC(=O)c1c(C)oc2c1c(CN1CCN(CCO)CC1)c(O)c1ccccc12 returned TDP1 cell CPT inconclusive, IL1B secr inh -98*, HepG2 viability -62%, TGFb inhibitor 1%, TDP1 cell noCPT inconclusive and TDP1 inh 8%.
For COc1ccccc1NC(CC(=O)c1ccccc1)C(=O)OCC(=O)c1ccc(C)c(C)c1 (configuration not stated) the results were TDP1 cell CPT 10µM*, IL1B secr inh 5, HepG2 viability -2%, TGFb inhibitor 32%, TDP1 cell noCPT 16µM* and TDP1 inh 3%.
`CCN(C(=O)Cn1nc(Cc2ccncc2)c2ccccc2c1=O)c1cccc(Cl)c1` gave TDP1 cell CPT inconclusive, HepG2 viability -35%, TGFb inhibitor inconclusive, TDP1 cell noCPT 21µM* and TDP1 inh 4%.
Screening O=C(Nc1ccccc1)c1ccc(NCc2cccnc2)c(S(=O)(=O)N2CCOCC2)c1 returned TDP1 cell CPT -21%, IL1B secr inh -9, HepG2 viability -10%, TGFb inhibitor -15%, TDP1 cell noCPT 15µM* and TDP1 inh 7%.
For Cc1nc2ccccn2c1-c1csc(Nc2cccc(C(=O)O)c2)n1 the results were TDP1 cell CPT 2%, IL1B secr inh 30, HepG2 viability -2%, TGFb inhibitor 0% and TDP1 cell noCPT -8%.
Screening CCOC(=O)C1CCN(C(=O)Cn2c(-c3cccs3)cc3cc(Cl)ccc32)CC1 returned TDP1 cell CPT 15µM*, HepG2 viability -14%, TGFb inhibitor inconclusive, TDP1 cell noCPT 21µM* and TDP1 inh 1%.
O=C(CCN1C(=O)/C(=C/c2ccc(F)cc2)SC1=S)Nc1cccnc1 was read as TDP1 cell CPT 2%, IL1B secr inh -19, HepG2 viability 15%, TGFb inhibitor 30%, TDP1 cell noCPT -6% and TDP1 inh 1%.
Screening COc1ccc(Nc2ccc3cc(S(=O)(=O)N4CCCC4)ccc3n2)cc1OC returned TDP1 cell CPT 18µM*, HepG2 viability -28%, TGFb inhibitor 41%, TDP1 cell noCPT 21µM* and TDP1 inh 8%.
CC(C)(C)OC(=O)C(Cc1ccc(OC(C)(C)C)cc1)NC(=O)CNC(=O)OCc1ccccc1 (configuration not stated) was read as TDP1 cell CPT 16µM*, IL1B secr inh -71*, HepG2 viability -4%, TGFb inhibitor inconclusive, TDP1 cell noCPT 12µM* and TDP1 inh 8%.
Screening Cc1cc(C)c(NC(=O)CN(C)C(=O)c2ccc(OCc3ccccc3)cc2)c(C)c1 returned TDP1 cell CPT inconclusive, IL1B secr inh 0, HepG2 viability -28%, TGFb inhibitor -6%, TDP1 cell noCPT inconclusive and TDP1 inh -1%.
For CCC(=O)N1CCc2cc(S(=O)(=O)NC(Cc3ccccc3)C(=O)Nc3ccccc3C)ccc21 (configuration not stated) the results were TDP1 cell CPT -11%, HepG2 viability 1%, TGFb inhibitor 0%, TDP1 cell noCPT -4% and TDP1 inh 2%.
`CC(=O)Nc1cccc(NC(=O)CSc2ncc(-c3ccc(Cl)cc3)n2Cc2ccco2)c1` gave TDP1 cell CPT 21µM*, IL1B secr inh -22, HepG2 viability -46%, TGFb inhibitor -13%, TDP1 cell noCPT 21µM* and TDP1 inh 12%.
CC(=O)N1CCc2cc(S(=O)(=O)NCc3ccc(C)cc3)ccc21 was read as TDP1 cell CPT inconclusive, IL1B secr inh 51, HepG2 viability -9%, TGFb inhibitor -19%, TDP1 cell noCPT 7.3µM* and TDP1 inh 2%.
`CCOC(=O)c1c(-c2ccc(OC)cc2)csc1NC(=O)CNCc1ccco1` gave TDP1 cell CPT inconclusive, IL1B secr inh -13, HepG2 viability -15%, TGFb inhibitor 3%, TDP1 cell noCPT inconclusive and TDP1 inh 0%.
`O=C(CCCCCn1c(=S)[nH]c2cc3c(cc2c1=O)OCO3)N1CCN(C2CCCCC2)CC1` gave TDP1 cell CPT inconclusive, IL1B secr inh -74*, HepG2 viability -52%, TGFb inhibitor inconclusive, TDP1 cell noCPT inconclusive and TDP1 inh 2%.
